# Screens: PubChem, several laboratories
# CCHF vOTU inh: blocks the CCHF virus ovarian tumor domain protease. CCHFV vOTU protease, Pep-AMC fluorescence. inhibition, % at 11.5 µM. 370,000 tested, 0.55% active; in the data active means inhibition above about 30%
# PrPC TRFRET: inhibitors of human cell surface prion protein PrPC. P04156. TR-FRET read-out. inhibition, % at 13.8 µM. 370,000 tested, 0.43% active. AID 720596; in the data active means inhibition above about 24%
# PrP UTR inh: inhibition of PrP 5' UTR reporter expression; cell-based PrP 5' UTR mRNA reporter, plate reader; 340,000 tested, 0.35% active; AID 488862; inhibition, % (no concentration beside the values); in the data active means inhibition above about 52%
# ugtP null kill: growth inhibition of S. aureus ugtP deletion strain | S. aureus RN4220 ugtP deletion, OD600 growth, 16 h | growth inhibition, % (concentration not given with the values) | 330,000 tested, 0.54% active | AID 1259309; in the data active means growth inhibition above about 68%
# RN4220 kill: kills Staphylococcus aureus RN4220; S. aureus RN4220 growth, OD600, 16 h; inhibition, % (no concentration beside the values); 330,000 tested, 0.33% active; in the data active means inhibition above about 85%
# PfHsp40 rescue: compounds rescuing yeast from Plasmodium falciparum HSP40 toxicity. growth rescue, % at 12.5 µM. 340,000 tested, 0.68% active. AID 504582. S. cerevisiae expressing PfHsp40, growth rescue, ATP luminescence; in the data active means growth rescue above about 28%, passing the limit was not always enough;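 further: yeast W303a lacking pdr1 and pdr3 grown in galactose medium; growth measured after three days at 30 °C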
# A number is an active result; i = inactive; nt = not tested or not shown; ! = not active in a repeat. Compounds with a hit are over-represented: about 2.1% of the library has one in this group of screens.
SMILES,CCHF vOTU inh,PrPC TRFRET,PrP UTR inh,ugtP null kill,RN4220 kill,PfHsp40 rescue
O=c1c(C=NN2CCOCC2)c(C(F)(F)F)[nH]n1-c1ccccc1,nt,nt,nt,i,i,nt
COc1cc2nc(CN3CCN(S(=O)(=O)c4ccccc4)CC3)[nH]c(=O)c2cc1OC,i,i,i,i,i,i
CCn1cc(C(=O)O)c(=O)c2cc(F)c(N3CCN(C(=S)NC(=O)c4ccccc4F)CC3)cc21,i,i,i,99,99,i
Nc1cc2c(cc1[N+](=O)[O-])-c1ccccc1C2=NO,i,i,i,nt,nt,73
CCCCNS(=O)(=O)c1ccc2nc(SCC(=O)Nc3sccc3C#N)[nH]c2c1,29.6,i,i,i,i,i
COc1ccc2c(c1)C1=C(CC2)C(c2ccc(C)cc2)NC(=S)N1 (stereo unspecified),i,i,i,i,i,i
O=C(O)c1ccc(COc2ccc(CO)cc2Cl)cc1,i,i,i,i,i,i
CC1(C)NC(=O)N(CC(O)COc2ccc(-c3ccccc3)cc2)C1=O (stereo unspecified),i,i,i,i,i,i
O=S(=O)(NCC1CCCO1)c1ccc(Br)cc1 (stereo unspecified),i,i,i,i,i,34.7
COc1cccc(-c2cnc3c(NC=O)cc(-c4cccc(C(=O)N(C)C)c4)cn23)c1,i,i,nt,nt,nt,nt
CC(C)(C)c1ccc(C(=O)CC(=O)c2cc(Cl)ccc2O)cc1,i,i,i,98,100,i
Cc1ccc2sc(N(CCCN(C)C)C(=O)c3ccc(S(=O)(=O)N4CCc5ccccc5C4)cc3)nc2c1C,i,i,i,i,i,79
COc1ccccc1C(=O)NNC(=S)NC(=O)c1ccco1,i,i,i,i,i,71.1
Cc1ccc(C(=O)CC(=O)c2ccc(C(C)(C)C)cc2)cc1,i,i,i,i,i,36
O=C(NN=Cc1ccc([N+](=O)[O-])o1)C1COc2ccccc2O1 (stereo unspecified),nt,nt,nt,i,i,nt
c1ccc(-c2cn(CC3CCC(C4CCC(Cn5cc(-c6ccccn6)nn5)O4)O3)nn2)nc1 (stereo unspecified),nt,nt,nt,i,i,nt
Cc1ccc(S(=O)(=O)N(C)N=C/C=C/c2ccccc2)cc1,nt,nt,nt,i,i,nt
O=S1(=O)CCOCC(Cc2ccccc2)N1Cc1ccc(Cl)cc1 (stereo unspecified),nt,nt,nt,i,i,nt
CCOC(=O)c1c(C(F)(F)F)cc(-c2ccc(F)cc2)nc1C,i,i,i,94.0,i,i
CC(=NNC(=S)NCCc1ccccc1)c1ccc(C)cc1,nt,nt,nt,i,i,nt
Cn1nnnc1N=N/C(=N/Nc1ccccc1)c1ccccc1,i,i,i,nt,nt,233.7
CC(C)NC(=O)N(C)CC1Oc2ccc(NS(=O)(=O)c3ccccc3)cc2C(=O)N(C(C)CO)CC1C (stereo unspecified),nt,nt,nt,i,i,nt
CN(C)S(=O)(=O)c1ccc(C(=O)Nc2nnc(-c3cccs3)o2)cc1,i,i,i,i,i,i
CCC1=C2CCC3C(=O)N(c4ccccc4)C(=O)C3C2[C@@]2(C)C(=NCC3CC3)OC(=O)N2C1=O (stereo partly specified),nt,nt,nt,i,i,nt
O=C(Nc1ccc2oc(-c3ccncc3)nc2c1)c1ccc([N+](=O)[O-])o1,i,i,i,i,100,i
SMILES,CCHF vOTU inh,PrPC TRFRET,PrP UTR inh,ugtP null kill,RN4220 kill,PfHsp40 rescue
Cn1nc(C(=O)Nc2cc(Cl)ccc2N2CCCC2)c2ccccc2c1=O,i,i,i,100,100,i
CCOC(=O)C1C2COc3ccc(OC)cc3C2N2C(=O)CN(Cc3ccccc3)C(=O)[C@@]12C (stereo partly specified),nt,nt,nt,i,i,nt
O=C(CNC(=O)c1ccc(Br)o1)NCc1ccc(Cl)cc1Cl,i,i,i,i,i,52
CCn1c(CNc2ccc(Cl)cc2)nnc1SCc1ccc(Cl)cc1,i,i,i,i,i,166
Cc1ccc(S(=O)(=O)NCCCCCC(=O)NC(C)(C)CO)cc1,i,i,i,i,i,51
CN1C(=O)C(O)(CC(=O)C=CC=Cc2ccccc2)c2ccccc21 (stereo unspecified),nt,nt,nt,i,i,nt
Cc1ccc(Nc2ncnc3c2oc2ccccc23)cc1,i,i,i,i,i,i
Cc1cc(=O)n(-c2ccc(O)cc2)[nH]1,i,i,i,82,i,i
Cc1ccc(C(=O)NN=Cc2cc3c(cc2Br)OCO3)s1,nt,nt,nt,i,i,nt
Cc1ccc(C#CC[N+]2(CC#Cc3ccc(C)cc3)CCCCC2)cc1,i,i,i,96,i,i
COc1ccc(C=c2sc(=CC(=O)c3ccc(C)cc3)[nH]c2=O)c(OC)c1,nt,nt,nt,89,i,nt
COc1c(O)cccc1C(O)C1CCN(CCc2ccc(F)cc2)CC1 (stereo unspecified),nt,nt,nt,i,i,nt
COc1ccc(O)c(-c2cc(-c3cccc(Br)c3)n[nH]2)c1,i,i,i,86.0,i,i
CC(C)(C)N1C(=O)C2C(c3ccc(Br)cc3)N3C(=O)N(c4ccc(Br)cc4)C(=O)[C@@]3(Cc3ccccc3)C2C1=O (stereo partly specified),nt,nt,nt,i,i,nt
Cc1ccccc1C(=O)Nc1ccc(C(=O)NN=Cc2ccncc2)cc1,nt,nt,nt,i,i,nt
CC(C)(C)c1ccc(C(=O)OC/C(O)=C(\C#N)c2nc3ccccc3s2)cc1,i,i,i,85,i,i
CCN1/C(=C/c2ccc3cc(C)ccc3[n+]2C)Sc2ccc3sccc3c21,i,i,i,100,99,153
O=C(NCc1ccccc1)C1=C[C@@H](C2CC2)C[C@@H](OCc2ccc(CO)cc2)O1,i,i,i,nt,nt,54.5
CC(C)Sc1cc(N2CCOCC2)nc(-c2ccccc2)n1,i,i,i,98,i,i
CC(OC(=O)c1oc2ccccc2c1CSC1CCCCC1)C(=O)NC(N)=O (stereo unspecified),i,i,i,99.0,i,i
CC1(c2ccccc2)CC(C)(C)N(C(=O)C2CCCO2)c2ccccc21 (stereo unspecified),35,i,i,i,i,i
Cn1c(=O)cc(OCCCC(=O)NCc2ccccn2)c2ccccc21,i,i,i,i,i,i
COc1ccccc1N1C(=O)C(Cl)=C(Nc2ccccc2O)C1=O,i,i,i,nt,nt,91.9
Nc1nonc1-n1nnc(C(=O)NN=Cc2ccccc2)c1CN1CCc2ccccc21,nt,nt,nt,i,i,nt
COc1ccc(C(=O)NNC(=S)NC(=O)c2ccco2)cc1,i,i,i,i,i,i
SMILES,CCHF vOTU inh,PrPC TRFRET,PrP UTR inh,ugtP null kill,RN4220 kill,PfHsp40 rescue
CCCCc1n[nH]c2c1C(=NO)CC(C)(C)C2,nt,nt,nt,i,i,nt
CC(=NNC(=O)Cn1ccc(C(F)(F)F)n1)c1ccc2c(c1)OCO2,nt,nt,nt,i,i,nt
CCN1C(c2ccccc2)C(C)C(=O)C(C)C1c1ccccc1 (stereo unspecified),i,i,i,91,i,i
O=C(NCc1ccccn1)C(=O)NCC1OCCN1S(=O)(=O)c1ccc(Br)cc1 (stereo unspecified),i,i,i,i,i,i
CN1C(=O)C2C(C=Cc3ccccc3)N3C(=O)CN(Cc4ccccn4)C(=O)[C@@]3(C)C2C1=O (stereo partly specified),nt,nt,nt,i,i,nt
CCCCCCCCCCCC(=O)NC(C(=O)O)C(O)c1ccccc1 (stereo unspecified),i,i,i,i,i,59.5
O=C(O)c1ccc(N/N=C/c2cccc(C(F)(F)F)c2)cc1,i,i,i,nt,nt,64
COc1ccc(NC(=O)c2cc(-c3cc(C)cc(C)c3O)n[nH]2)cc1Cl,i,i,i,90,i,i
